# The supplement of paper PMC8285479
# Counter-ions that a name gives are not always drawn. ± gives the standard deviation of the averaged measurements. Whole data set: some 1,900 compounds, median “normalised cell viability (NPI; 0 = phenylarsine oxide control, 1 = DMSO control)” near 1, cut for the lowest 2% near 0.039. The list comes from a sample in which the lowest values are over-represented; it also holds similar structures and randomly drawn compounds.
# System: NCI-H1944
# Test: normalised cell viability (NPI; 0 = phenylarsine oxide control, 1 = DMSO control) (fraction of DMSO control); NCI-H1944 is a non-small cell lung cancer line; higher = more viable cells (less compound toxicity)
# Conditions: 6 days
# [1] = glucocorticoid arm: hydrocortisone 2.75 uM co-treatment, compound 1 µM
# [2] = glucocorticoid arm: hydrocortisone 2.75 uM co-treatment, compound 5 µM
# [3] = glucocorticoid arm: hydrocortisone 2.75 uM pre-treated 2 days and continued, compound 1 µM
# [4] = glucocorticoid arm: hydrocortisone 2.75 uM pre-treated 2 days and continued, compound 5 µM
# [5] = glucocorticoid arm: vehicle, compound 1 µM
# [6] = glucocorticoid arm: vehicle, compound 5 µM
# 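Also: CTB read-out in 384-well plates, triplicate wells, NPI normalised per plate against 1 µM phenylarsine oxide (0) and 0.1% DMSO (1) controls.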
Compound,normalised cell viability [1],normalised cell viability [2],normalised cell viability [3],normalised cell viability [4],normalised cell viability [5],normalised cell viability [6]
NC(CCCP(=O)(O)O)C(=O)O (racemic) [(±)-2-Amino-5-phosphonopentanoic acid],0.987 ± 0.0072,0.9967 ± 0.0031,0.9907 ± 0.0083,0.993 ± 0.0028,0.98 ± 0.0056,0.9857 ± 0.0098
N[C@@H](CCC(=O)N[C@@H](CSN=O)C(=O)NCC(=O)O)C(=O)O [S-Nitrosoglutathione],1.003 ± 0.0058,1.02 ± 0.025,1.02,1.04 ± 0.064,0.9933 ± 0.0035,1 ± 0.014
c1ccc2c(c1)CC(N1CCN(c3cccc4c3OCCO4)CC1)C2,0.988 ± 0.019,0.9857 ± 0.0084,0.995 ± 0.015,1.03 ± 0.081,1.003 ± 0.0058,1.02 ± 0.011
Nc1nccc2c1ncn2[C@@H]1O[C@H](CO)[C@@H](O)[C@H]1O [3-deazaadenosine],0.989 ± 0.0099,0.973 ± 0.025,0.996 ± 0.012,0.981 ± 0.011,0.9687 ± 0.0035,0.968 ± 0.0062
O=C(c1ccc(Nc2nccc(-c3cc4ccccc4s3)n2)cc1)N1CCC(N2CCCC2)CC1 [IKK-16 (IKK Inhibitor VII)],0.901 ± 0.0072,0.626 ± 0.03,0.913 ± 0.015,0.837 ± 0.021,0.9453 ± 0.0065,0.0503 ± 0.008
CNCC[C@H](Oc1cccc2ccccc12)c1cccs1 [Duloxetine HCl],0.9993 ± 0.0011,0.9847 ± 0.0032,1.01 ± 0.018,0.98 ± 0.015,0.999 ± 0.0095,0.9923 ± 0.0083
C[n+]1cc2c3c(ccc2c2ccc4cc5c(cc4c21)OCO5)OCO3 [Sanguinarine chloride],1.04 ± 0.011,-0.0014 ± 0.001,0.903 ± 0.2,-0.00109 ± 0.00052,0.983 ± 0.037,-0.000203 ± 0.00043
Cc1ccccc1CNc1ncnc2c1ncn2[C@@H]1O[C@H](CO)[C@@H](O)[C@H]1O [Metrifudil],1.01 ± 0.011,1.03 ± 0.017,1.02,1.04 ± 0.071,0.996 ± 0.004,1.001 ± 0.0085
O=C(O)C1CCNCC1 [Isonipecotic acid],1.003 ± 0.0058,1.02 ± 0.017,1.01 ± 0.018,1.04 ± 0.07,0.9937 ± 0.0015,1.001 ± 0.0078
Cc1ccccc1/C=C/C1=NCCN1 [Metrazoline oxalate],0.9993 ± 0.0011,1.002 ± 0.0072,1.01,0.987 ± 0.017,0.995 ± 0.007,1.002 ± 0.0076
CN(N=O)C(=O)N[C@@H]1[C@@H](O)[C@H](O)[C@@H](CO)O[C@@H]1O [Streptozocin],1 ± 0.014,1.03 ± 0.015,1.001 ± 0.0081,1.04 ± 0.01,0.9943 ± 0.0051,1
CC(C)[C@H]1c2ccc(F)cc2CC[C@@]1(CCN(C)CCCc1nc2ccccc2[nH]1)OC(=O)C1CC1,0.9943 ± 0.0051,-0.000718 ± 0.00075,1.013 ± 0.0058,1.08 ± 0.035,0.989 ± 0.0095,-6.33e-05 ± 0.0017
COCC(=O)O[C@]1(CCN(C)CCCc2nc3ccccc3[nH]2)CCc2cc(F)ccc2[C@@H]1C(C)C [Mibefradil dihydrochloride],0.977 ± 0.011,0.0303 ± 0.012,1 ± 0.015,0.827 ± 0.24,0.9887 ± 0.0031,0.00844 ± 0.014
CCOc1ccc(Cc2cc([C@@H]3O[C@H](CO)[C@@H](O)[C@H](O)[C@H]3O)ccc2Cl)cc1 [Dapagliflozin],1.01 ± 0.016,1.02 ± 0.026,1.02 ± 0.015,1.04 ± 0.017,1.001 ± 0.0081,1 ± 0.011
CNC(=O)[C@H]1O[C@@H](n2cnc3c(N)ncnc32)[C@H](O)[C@@H]1O [5'-N-Methyl carboxamidoadenosine],0.982 ± 0.02,0.972 ± 0.015,0.988 ± 0.013,0.961 ± 0.0028,0.9893 ± 0.0078,0.976 ± 0.0053
O=C(O)/C(=C\c1c(C(=O)O)[nH]c2cc(Cl)cc(Cl)c12)c1ccccc1,1.02 ± 0.015,1.06 ± 0.017,1.017 ± 0.0058,1.08 ± 0.081,0.995 ± 0.002,1.013 ± 0.0058
C/C=C1\NC(=O)[C@H]2CSSCC/C=C/[C@H](CC(=O)N[C@H](C(C)C)C(=O)N2)OC(=O)[C@H](C(C)C)NC1=O [Romidepsin],1.005 ± 0.0092,1.02 ± 0.011,1.007 ± 0.0058,1.02 ± 0.015,0.9903 ± 0.0045,0.979 ± 0.019
C/C=C1\NC(=O)[C@H]2CSSCC/C=C/[C@H](CC(=O)N[C@H](C(C)C)C(=O)N2)OC(=O)[C@H](C(C)C)NC1=O [Depsipeptide],6.37e-05 ± 0.001,1.05 ± 0.02,0.00143 ± 0.00036,1.027 ± 0.0058,0.00028 ± 0.00044,1.01
"C/C=C1\NC(=O)[C@H]2CSSCC/C=C/[C@H](CC(=O)N[C@H](C(C)C)C(=O)N2)OC(=O)[C@H](C(C)C)NC1=O [Romidepsin (FK228, Depsipeptide)]",0.00704 ± 0.0021,0.000455 ± 0.00053,0.00593 ± 0.0021,0.000393 ± 0.00068,0.00559 ± 0.0012,2.1e-05 ± 0.00023
O=C(O)C1CCCNC1 (racemic) [(±)-Nipecotic acid],0.9947 ± 0.005,1.01 ± 0.014,1.02 ± 0.059,1.02 ± 0.021,1 ± 0.01,1.013 ± 0.0058
CN(C)CCSSCCNC(=O)C1CCN(C(=O)CSc2ccc(Cl)cc2)CC1,1.01 ± 0.01,1.04 ± 0.015,1.027 ± 0.0058,1.05 ± 0.01,0.9967 ± 0.0035,0.9967 ± 0.0042
N[C@@H](Cc1c[nH]cn1)C(=O)O [L-Histidine hydrochloride],1.017 ± 0.0058,0.996 ± 0.012,1 ± 0.014,1.02 ± 0.01,0.9973 ± 0.0038,0.9973 ± 0.0046
"O=C(O)c1ccnc(C(=O)O)c1 [2,4-Pyridinedicarboxylic Acid]",1 ± 0.022,0.999 ± 0.045,0.996 ± 0.021,1.01 ± 0.024,0.996 ± 0.015,0.999 ± 0.015
CN=c1nc(-c2ccccc2)n(-c2ccccc2)s1,1.003 ± 0.0058,1.04 ± 0.031,0.832 ± 0.33,1.02 ± 0.01,1.01,1.017 ± 0.0058
O=C1Nc2ccc(I)cc2C1=Cc1cc(Br)c(O)c(Br)c1,1.047 ± 0.0058,1.113 ± 0.0058,1.04 ± 0.01,1.08 ± 0.021,1.02 ± 0.01,1.043 ± 0.0058
Cc1nc(N=Nc2cc([N+](=O)[O-])ccc2Cl)c(COP(=O)(O)O)c(C=O)c1O [MRS 2211 sodium salt hydrate],1.003 ± 0.0061,1.023 ± 0.0058,0.9933 ± 0.0099,0.995 ± 0.036,1.01 ± 0.013,1.006 ± 0.0075
Cc1c2oc3c(C)ccc(C(=O)N[C@@H]4C(=O)N[C@H](C(C)C)C(=O)N5CCC[C@H]5C(=O)N(C)CC(=O)N(C)[C@@H](C(C)C)C(=O)O[C@@H]4C)c3nc-2c(C(=O)N[C@@H]2C(=O)N[C@H](C(C)C)C(=O)N3CCC[C@H]3C(=O)N(C)CC(=O)N(C)[C@@H](C(C)C)C(=O)O[C@@H]2C)c(N)c1=O [Dactinomycin],0.0161 ± 0.0015,0.0688 ± 0.0039,0.0397 ± 0.0056,0.183 ± 0.016,0.0046 ± 0.00021,0.0187 ± 0.0011
COc1cc2c(cc1OC)-c1c/c(=N\c3c(C)cc(C)cc3C)n(C)c(=O)n1CC2 [Trequinsin hydrochloride],1.03 ± 0.015,1.02 ± 0.022,0.908 ± 0.2,1.033 ± 0.0058,1.023 ± 0.0058,1.05 ± 0.035
CC(Cc1ccccc1)Nc1ncnc2c1ncn2C1OC(CO)C(O)C1O (stereo not drawn) [R(-)-N6-(2-Phenylisopropyl)adenosine],0.998 ± 0.002,1.01 ± 0.018,0.9997 ± 0.0096,1.03 ± 0.031,1.013 ± 0.0058,1.02 ± 0.017
